The campaign covered roughly 360,000 compounds. About 25,000 (6.9%) were called active. Inconclusive results (about 9%) are left out. The full list was thinned out, with actives kept by preference. Unmarked numbers belong to inactive results. The call rests on the fitted dose curve; in most records, active means well fitted inhibition curve with a large enough effect; inconclusive means small, poorly fitted or top-dose-only effect; inactive means flat fitted curve, though single readings scatter.
biological target: Luciferin 4-monooxygenase (Photinus pyralis) (UniProt P08659); test: qHTS profiling assay for firefly luciferase inhibitor/activator using purifed enzyme and Km concentrations of substrates (counterscreen for miR-21 project); settings: purified FLuc, luminescence inhibition; series mostly up to 57.5 µM; activity change, negative = inhibition: at the top concentration; further: nearly all actives have a fitted effect of over 55% in size;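 on activity change, negative = inhibition: plate controls were vehicle for no effect and reference inhibitor for full effect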
Sequence (P08659 whole entry, looked up): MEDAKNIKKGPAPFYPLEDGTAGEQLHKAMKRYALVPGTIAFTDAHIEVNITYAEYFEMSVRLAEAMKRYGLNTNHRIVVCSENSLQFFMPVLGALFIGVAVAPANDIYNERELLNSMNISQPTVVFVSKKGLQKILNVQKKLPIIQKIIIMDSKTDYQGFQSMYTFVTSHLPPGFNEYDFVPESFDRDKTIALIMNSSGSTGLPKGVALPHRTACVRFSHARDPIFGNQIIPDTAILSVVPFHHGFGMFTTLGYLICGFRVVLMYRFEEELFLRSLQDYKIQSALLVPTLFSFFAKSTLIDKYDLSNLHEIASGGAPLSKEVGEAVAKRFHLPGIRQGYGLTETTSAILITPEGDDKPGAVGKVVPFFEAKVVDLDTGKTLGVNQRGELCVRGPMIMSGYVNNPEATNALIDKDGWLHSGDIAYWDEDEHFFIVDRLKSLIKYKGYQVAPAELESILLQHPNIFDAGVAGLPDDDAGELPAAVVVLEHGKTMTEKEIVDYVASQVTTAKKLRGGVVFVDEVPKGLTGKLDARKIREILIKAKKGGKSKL
Summary of the method: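 Biochemical qHTS of compounds, final roughly 60 µM downward over six points, against 10 nM purified firefly luciferase using Km concentrations of substrates (10 uM D-luciferin, 10 uM ATP) in Tris acetate pH 7.5 buffer; luminescence output.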
Potency means the concentration at half of the fitted maximal effect.

| SMILES | activity change, negative = inhibition [%] | Potency |
| --- | --- | --- |
| COc1ccc(-c2cn3c(n2)sc2cc(C(=O)Nc4ccc(F)cc4)ccc23)cc1 | -11.2 | – |
| C[C@@H]1C[C@@H]2O[C@H]2/C=C\C=C\C(=O)Cc2c(Cl)c(O)cc(O)c2C(=O)O1 | -3.44 | – |
| O=C(NC1CCCCCC1)C1CCN(C(=O)c2ccc(Cl)cc2)CC1 | -1.62 | – |
| COc1ccc(CCNC(=O)c2cc3cccc4c3n2CC(C)S4)c(OC)c1OC (stereo unspecified) | -16.9 | – |
| CCCOc1ccc(NC(=O)C2OC3OC(C)(C)OC3C3OC(C)(C)OC23)cc1 (stereo unspecified) | 7.57 | – |
| COc1ccccc1OCc1nc2ccccc2s1 | – | 0.601 µM (active) |
| COC(=O)c1ccc(NC(=O)c2cc(Cl)ccc2OC)cc1 | -7.08 | – |
| CCn1c(SCc2ccccc2)nc2c(c1=O)SCC2 | -2.37 | – |
| O=C(CN1CCCCCC1)Nc1ccc(Cl)cc1F | -8.38 | – |
| O=C(/C=C/c1ccc(F)cc1)NCCNC(=O)/C=C/c1ccc(F)cc1 | 0.42 | – |
| CSc1ncccc1C(=O)Nc1ccc(C)cn1 | -0.899 | – |
| Cn1c(=O)c2c(nc(Oc3ccc(C#N)cc3)n2Cc2ccc(Cl)cc2Cl)n(C)c1=O | -3.98 | – |
| COc1cccc(CNC(=O)C2CCN(S(=O)(=O)c3ccc4c(ccn4C)c3)CC2)c1 | -8.5 | – |
| Cc1ccc(-n2c(SCC(=O)NCc3ccc4c(c3)OCO4)nnc2-c2cccnc2)c(C)c1 | 5.43 | – |
| Cc1ccc2nc(Nc3ccccc3O)nc(-c3ccccc3)c2c1 | 5.48 | – |
| O=C(/C=C/Nc1ccccc1)c1cnc(-c2ccccc2)s1 | -5.04 | – |
| Cc1ccc(SCCC(=O)NCc2ccccn2)cc1 | -0.446 | – |
| Cc1ccc(N(CC(=O)NCC(C)c2ccccc2)S(=O)(=O)N(C)C)cc1 (stereo unspecified) | -1.89 | – |
| CC(C)(C)OC(=O)N1CCC(C(=O)NNC(=O)c2ccc(Cl)cc2Cl)CC1 | -9.56 | – |
| COc1ccc2oc(=O)c(-c3cn4c(n3)sc3cc(OC)ccc34)cc2c1 | -17.1 | – |
| c1ccc(-c2cc(-c3nnc4sc(-c5ccccn5)nn34)[nH]n2)cc1 | – | 10.7 µM (active) |
| CCOc1ccc(C(=O)Nc2cccc(-c3ccc4nncn4n3)c2)cc1 | – | 8.49 µM (active) |
| COc1cccc(CNC(=O)c2cc(=O)[nH]c3ccc(S(=O)(=O)N4CCCCC4)cc23)c1 | 3.34 | – |
| CCOC(=O)c1cc2c(=O)n3ccccc3nc2n(CC2CCCO2)c1=NC(=O)c1ccccc1F (stereo unspecified) | -1.04 | – |
| Cc1nc(CNS(=O)(=O)c2ccc(Oc3ccccc3)cc2)cs1 | -1.6 | – |
| O=C(NCc1ccccc1CN1CCCC1)C1CCN(S(=O)(=O)c2ccc(Cl)cc2)CC1 | -0.436 | – |

| SMILES | activity change, negative = inhibition [%] | Potency |
| --- | --- | --- |
| Cc1cc(-c2csc(N)n2)c(C)n1-c1ccccc1 | – | 19 µM (active) |
| COc1cc(OC)cc(C(=O)NCC(=O)N2CCCCCCC2)c1 | 1.74 | – |
| Cc1[nH]c2ccccc2c1C(c1ccccc1)c1cccs1 (stereo unspecified) | -7.8 | – |
| O=C(CN1CCCCCC1)Nc1ccc(Br)cc1Br | – | 16.9 µM (active) |
| Cc1cc(C(=O)N/N=C/c2ccc(O)c([N+](=O)[O-])c2)c(C)n1-c1ccc(F)cc1 | – | 2.39 µM (active) |
| COc1ccc(/C=N/NC(=O)Nc2ccc3nsnc3c2)c(OC)c1 | -4.18 | – |
| O=C(Nc1nnc(S(=O)(=O)N2CCCc3ccccc32)s1)c1cccc(F)c1 | -1.73 | – |
| CCOc1ccc2nc(/N=C/c3nc(-c4ccccc4)oc3O)sc2c1 | 2.17 | – |
| Cn1cccc1/C=N/NC(=O)CNc1cccc2ccccc12 | -17 | – |
| Cc1nc(CN(C)C(=O)CC2C(=O)NCCN2Cc2ccc(F)cc2)cs1 (stereo unspecified) | 1.85 | – |
| NC(N)=N/N=C/c1ccc(OCc2ccc(Cl)cc2Cl)cc1 | – | 16.9 µM (active) |
| Cc1csc(SCC(=O)N(c2ccccc2)C(C)C)n1 | 0.743 | – |
| CCOc1ccc(N=C2NC(=O)S/C2=C\c2ccc(O)cc2)cc1 | -7.47 | – |
| CSCc1ccc(C(=O)Nc2cc(C)cc(C)c2)cc1 | – | 2.13 µM (active) |
| CCC1CCCCN1S(=O)(=O)Cc1ccccc1Cl (stereo unspecified) | -1.4 | – |
| Cn1nc(C(=O)OCC(=O)N(Cc2ccccc2)C(C)(C)C)c2ccccc2c1=O | 6.48 | – |
| CCOc1cc(C2C(C(=O)Nc3ccc(OC)cc3)=C(C)Nc3nc(SC)nn32)ccc1O (stereo unspecified) | -0.395 | – |
| COC(=O)c1cc(NC(=O)CCc2c(C)nc3c4c(C)cc(C)nc4nn3c2C)cc(C(=O)OC)c1 | -4.62 | – |
| CC(C)C(=O)NCc1cc(-c2ccc(Cl)cc2)no1 | 3.81 | – |
| CCOc1ccc(-c2nnc(-c3ccco3)o2)cc1 | – | 0.953 µM (active) |
| CC(NC(=O)CCc1cn(Cc2ccccc2Cl)c2ccccc12)c1ccccc1 (stereo unspecified) | 6.58 | – |
| NC(=O)Cc1nc2scc(-c3ccc(Cl)cc3)c2c(=O)[nH]1 | 0.326 | – |
| CN1CCN(c2ccc(NC(=O)c3ccc4c(c3)OCCO4)cc2Cl)CC1 | – | 4.78 µM (active) |
| CC1CN(C(=O)N2CCC(C(=O)NCc3ccco3)CC2)c2cc(Cl)ccc2O1 (stereo unspecified) | -0.408 | – |
| COc1ccc(NS(=O)(=O)c2ccc(Oc3c(C#N)cccc3C#N)cc2)cc1 | -2.11 | – |
| CCOC(=O)c1scc(-c2ccc(C)cc2)c1S(=O)(=O)Nc1cc(C)ccc1C | -14.5 | – |

| SMILES | activity change, negative = inhibition [%] | Potency |
| --- | --- | --- |
| CCn1c(=O)c(=O)n(CC)c2cc(N3CCCCC3)c(NC(=O)c3cccc(F)c3)cc21 | 4.07 | – |
| O=C(Nc1ccc(C2CC2(Cl)Cl)cc1)c1cccc([N+](=O)[O-])c1 (stereo unspecified) | – | 12 µM (active) |
| COc1ccc(-n2ncc3c(N4CCc5ccccc54)ncnc32)cc1 | – | 0.379 µM (active) |
| O=C(NCCc1c[nH]c2ccccc12)C1CCN(Cc2ccc(Br)cc2)CC1 | -0.302 | – |
| O=C(Nc1ccc(N2CCOCC2)cc1)c1ccc2c(c1)OCO2 | – | 10.7 µM (active) |
| CC(=O)Nc1ccc(S(=O)(=O)N(C)CC(=O)NCCC2=CCCCC2)cc1 | 2.77 | – |
| O=c1c2c(ncn1Cc1ccccc1)nc1n2CCC1 | 3.35 | – |
| Cc1nn(CC(=O)NCCc2ccccc2)c(=O)c2c1sc1ccccc12 | -0.483 | – |
| Cc1ccnc(NC(=O)c2ccc(NC(=O)c3ccco3)cc2)c1 | – | 10.7 µM (active) |
| Clc1ccc(-c2nnc(SCc3nc4ccccc4s3)o2)cc1 | – | 19 µM (active) |
| COc1ccccc1N=C(C)C1=C(O)COC1=O | 2.19 | – |
| Cn1ccnc1SCC(=O)Nc1ccc2c(c1)OCCO2 | – | 23.9 µM (active) |
| O=C(O)c1ccccc1-c1ccccc1C(=O)Nc1cccc2ccccc12 | -0.517 | – |
| Cc1cc(C)n(C(=O)c2ccc(S(=O)(=O)N3CCCC3)cc2)n1 | -0.0836 | – |
| CCOc1ccc(NC(=S)N2CCCCCC2)cc1 | -7.6 | – |
| CCN(CC)CCn1c2c(c(SCC(=O)Nc3nc4ccccc4s3)nc1=O)CCCC2 | -1.18 | – |
| O=C(Nc1ccccc1Cl)c1ccc2nsnc2c1 | – | 19 µM (active) |
| COc1ccc(CC(=O)NCCc2sc3nc(-c4ccc(OC)cc4)nn3c2C)cc1 | -16.1 | – |
| Cc1ccc(NC(=O)Cn2cnc3nc4c(cc3c2=O)CCCC4)cc1Cl | 2.34 | – |
| COc1ccc(-c2cc(C(F)(F)F)n3nc(-c4ccccc4)cc3n2)cc1OC | -0.561 | – |
| CCc1ccc(NC(=O)N2CCN(c3ccccc3)CC2)cc1 | -19.9 | – |
| CC(=O)Nc1ccc(NC(=S)NC(=O)/C=C/c2ccccc2)cc1 | -0.139 | – |
| Cn1nnc2cc(C(=O)NCCC3=CCCCC3)ccc21 | – | 5.36 µM (active) |
| Cc1ccc(C(=O)CSc2nc(-c3ccccc3)nc3c2CCCC3)c(C)c1 | -6.25 | – |
| Cc1cccc(CC(=O)N2CC(=O)Nc3ccc(F)cc3C2c2ccccc2)c1 (stereo unspecified) | -1.47 | – |
| Cc1ccc(C)c(OCc2cc(C(=O)N3CCN(c4cnccn4)CC3)no2)c1 | -7.42 | – |

| SMILES | activity change, negative = inhibition [%] | Potency |
| --- | --- | --- |
| Cc1ccc(C)c(Cn2c(C(=O)O)c(CNCc3cccs3)c3ccccc32)c1 | -3 | – |
| CC(=O)c1ccc(N2CCN(CC(O)c3ccccc3)CC2)cc1 (stereo unspecified) | 4.54 | – |
| COc1ccc2c(c1OC)C(=O)N(c1ccc(O)cc1)C2 | – | 15.1 µM (active) |
| COc1ccc(NC(=O)Cn2c(=O)n(CCC(C)C)c(=O)c3cccnc32)cc1Cl | -2.93 | – |
| O=C(COC(=O)CNC(=O)C1CCCCC1)Nc1cccc(F)c1 | 3.66 | – |
| Clc1ccccc1SCc1nc2ccccc2[nH]1 | – | 13.5 µM (active) |
| Cc1cccc(C(=O)Nc2ccc(S(=O)(=O)N3CCCCC3c3cccnc3)cc2)c1 (stereo unspecified) | 3.83 | – |
| CCn1c(CNC(=O)c2ccco2)nnc1SCC(=O)Nc1cccc(F)c1 | 4.49 | – |
| C=CCNC(=O)c1ccccc1NC(=O)c1ccc(Cl)c(S(=O)(=O)Nc2cccc(C)c2C)c1 | 3.15 | – |
| CN(CC(=O)NCCN1CCOCC1)S(=O)(=O)c1ccc(F)cc1 | 2.29 | – |
| Cc1cccc(C(=O)N2CCc3c([nH]c4ccccc34)C2CC(C)C)n1 (stereo unspecified) | – | 16.9 µM (active) |
| COc1ccccc1-c1noc(CSc2nc(C)cc(=O)[nH]2)n1 | -15.8 | – |
| Cc1ccc(OCC(=O)Nc2ccc(N3CCN(C(=O)c4ccco4)CC3)cc2)c(C)c1 | 0.84 | – |
| COc1ccccc1OCC(=O)OCn1c(SC)nnc(C)c1=O | 2.06 | – |
| O=C(CSc1cccc[n+]1[O-])c1ccc(-c2ccccc2)cc1 | – | 19 µM (active) |
| Cc1ccc(C)c(NC(=O)CSC2=Nc3ccccc3N=C(c3ccc(F)cc3)C2)c1 | -5.62 | – |
| COc1ccc(Oc2coc3cc(OC(=O)c4cncc(Br)c4)ccc3c2=O)cc1 | -0.0286 | – |
| CC(=O)Nc1cccc(C(=O)OCN2C(=O)c3ccccc3C2=O)c1 | -1.02 | – |
| CNC(=S)NNC(=O)c1ccc(N(C)C)cc1 | 3.3 | – |
| CCN(c1ccccc1)S(=O)(=O)c1ccc(C(=O)Nc2nccs2)cc1 | -0.951 | – |
| O=C(Nc1cc(C(F)(F)F)ccc1Cl)c1ccc2c(c1)CCN2S(=O)(=O)c1ccccc1 | -0.624 | – |
| O=[N+]([O-])c1ccc(N/N=C/c2ccccc2)cc1 | – | 19 µM (active) |
| CCOC(=O)c1ccc(NC2=CC(c3ccc(OCC)cc3)N(c3ccc(C(=O)OCC)cc3)C2=O)cc1 (stereo unspecified) | -7.59 | – |
